Reference: the supplement of paper PMC8371130
Where a name gives a salt, the structure may show the parent alone.

System: HL-1
Experiment: relative cell viability (CellTiter-Glo) vs DMSO control (% of DMSO control); higher = more viable cells
Summary of the method: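 Viability of HL-1 mouse atrial cardiomyocytes was assessed by CellTiter-Glo luminescence and normalised to vehicle-treated control cells. Cells were plated in 384-well plates at 1000 cells per well with compounds at 40, 200, 1000 or 5000 nM in 0.01% DMSO, and one day later were placed at 1% O2 for 48 h, then reoxygenated for 24 h, or kept in normoxia for the same duration.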

[1] = oxygen condition: hypoxia 48 h (1% O2) + reoxygenation 24 h, 40 nM
[2] = oxygen condition: hypoxia 48 h (1% O2) + reoxygenation 24 h, 200 nM
[3] = oxygen condition: hypoxia 48 h (1% O2) + reoxygenation 24 h, 1000 nM
[4] = oxygen condition: hypoxia 48 h (1% O2) + reoxygenation 24 h, 5000 nM
[5] = oxygen condition: normoxia 72 h, 40 nM
[6] = oxygen condition: normoxia 72 h, 200 nM
[7] = oxygen condition: normoxia 72 h, 1000 nM
[8] = oxygen condition: normoxia 72 h, 5000 nM

Row | Compound | relative cell viability [1] | relative cell viability [2] | relative cell viability [3] | relative cell viability [4] | relative cell viability [5] | relative cell viability [6] | relative cell viability [7] | relative cell viability [8]
1 | CN(N=O)C(=O)N[C@@H](C=O)[C@@H](O)[C@H](O)[C@H](O)CO [Streptozotocin] | 103 | 103 | 99.8 | 109 | 99.9 | 109 | 104 | 102
2 | CN(CCOc1ccc(CC2SC(=O)NC2=O)cc1)c1ccccn1 (centres undefined) [Rosiglitazone] | 104 | 104 | 98.3 | 104 | 99.2 | 105 | 98.4 | 104
3 | C[N+](C)(C)C[C@H](O)CC(=O)[O-] [L-carnitine] | 102 | 104 | 103 | 113 | 101 | 107 | 102 | 107
4 | O=C(O)c1ccc(-n2nc(-c3ccccc3O)nc2-c2ccccc2O)cc1 [Deferasirox] | 93.2 | 100 | 99.7 | 88.1 | 97 | 104 | 94.3 | 42.9
5 | O=C(O)CCCN1CCC(O[C@@H](c2ccc(Cl)cc2)c2ccccn2)CC1 [Bepotastine Besilate] | 112 | 108 | 111 | 120 | 113 | 115 | 115 | 131
6 | CN1CCCCC1CCN1c2ccccc2Sc2ccc([S+](C)[O-])cc21 (centres undefined) [Mesoridazine Besylate] | 108 | 106 | 105 | 113 | 97 | 102 | 117 | 115
7 | OC1(c2ccc(Cl)c(C(F)(F)F)c2)CCN(CCCC(c2ccc(F)cc2)c2ccc(F)cc2)CC1 [Penfluridol] | 96.8 | 107 | 96.7 | 116 | 97.8 | 100 | 104 | 120
8 | CC(=O)[C@H]1CC[C@H]2[C@@H]3CCC4=CC(=O)CC[C@]4(C)[C@H]3CC[C@]12C [Progesterone] | 109 | 105 | 103 | 116 | 111 | 111 | 111 | 116
9 | Nc1nc2[nH]cnc2c(=S)[nH]1 [Thioguanine] | 97.1 | 79.2 | 65.6 | 24.5 | 82.9 | 75.5 | 64 | 22.5
10 | CCCCN(CCCC)CCCOC(=O)c1ccc(N)cc1 [Butacaine] | 103 | 101 | 106 | 106 | 103 | 92.7 | 102 | 104
11 | N#CC[C@H](C1CCCC1)n1cc(-c2ncnc3[nH]ccc23)cn1 [Ruxolitinib] | 95.7 | 98.9 | 104 | 111 | 99.8 | 96.6 | 102 | 104
12 | C[C@@H]1C[C@H]2[C@@H]3C[C@H](F)C4=CC(=O)C=C[C@]4(C)[C@@]3(F)[C@@H](O)C[C@]2(C)[C@@]1(O)C(=O)CO [Flumethasone] | 105 | 97.4 | 103 | 106 | 96.3 | 95.8 | 94.4 | 108
13 | O=C1CCc2ccc(OCCCCN3CCN(c4cccc(Cl)c4Cl)CC3)cc2N1 [Aripiprazole] | 98.7 | 104 | 97 | 97.8 | 99 | 99.7 | 98.7 | 99.9
14 | CN(C)CCC(c1ccccc1)c1ccccn1 (centres undefined) [Pheniramine Maleate] | 102 | 103 | 104 | 117 | 105 | 101 | 104 | 113
15 | COc1c2ccoc2cc2oc(=O)ccc12 [Bergapten] | 101 | 104 | 107 | 109 | 99.2 | 96.6 | 109 | 103
16 | CC[C@H]1OC(=O)C[C@@H](O)[C@H](C)[C@@H](O[C@@H]2O[C@H](C)[C@@H](O[C@H]3C[C@@](C)(O)[C@@H](O)[C@H](C)O3)[C@H](N(C)C)[C@H]2O)[C@@H](CC=O)C[C@@H](C)C(=O)/C=C/C(C)=C/[C@@H]1CO[C@@H]1O[C@H](C)[C@@H](O)[C@@H](OC)[C@H]1OC [Tylosin tartrate] | 102 | 108 | 99.4 | 99 | 101 | 92.6 | 100 | 91.8
17 | COC(=O)C1=C(C#N)NC(C)=C(C(=O)OC(C)C)C1c1cccc([N+](=O)[O-])c1 (centres undefined) [Nilvadipine] | 107 | 105 | 96.3 | 98.7 | 98.3 | 98.1 | 102 | 108

Row | Compound | relative cell viability [1] | relative cell viability [2] | relative cell viability [3] | relative cell viability [4] | relative cell viability [5] | relative cell viability [6] | relative cell viability [7] | relative cell viability [8]
18 | C[C@@H](Oc1cc(-c2cnn(C3CCNCC3)c2)cnc1N)c1c(Cl)ccc(F)c1Cl [Crizotinib] | 94.3 | 92.1 | 99.2 | 70.3 | 98.8 | 98.6 | 87.4 | 52
19 | CCOC(=O)[C@H](CCc1ccccc1)N[C@H]1CCCN2CCC[C@@H](C(=O)O)N2C1=O [Cilazapril monohydrate] | 97.6 | 97.3 | 94.1 | 113 | 105 | 106 | 98.7 | 115
20 | Nc1nnc(-c2cccc(Cl)c2Cl)c(N)n1 [Lamotrigine] | 107 | 102 | 108 | 117 | 106 | 96.1 | 115 | 117
21 | OC[C@@H](O)[C@@H](O)[C@H](O)[C@H](O)CO [D-Mannitol] | 102 | 86.9 | 113 | 113 | 106 | 98.9 | 108 | 87.3
22 | COc1ccc2[nH]c([S@@+]([O-])Cc3ncc(C)c(OC)c3C)nc2c1 [Esomeprazole magnesium] | 107 | 113 | 114 | 118 | 104 | 114 | 115 | 119
23 | CCOC(=O)C1=C(COCCN)NC(C)=C(C(=O)OC)C1c1ccccc1Cl (centres undefined) [Amlodipine besylate] | 88 | 102 | 102 | 105 | 103 | 105 | 106 | 102
24 | C#C[C@]1(O)CC[C@H]2[C@@H]3CCC4=CC(=O)CC[C@@H]4[C@H]3CC[C@@]21C [norethindrone] | 97.6 | 100 | 97 | 105 | 102 | 108 | 100 | 113
25 | O=C1Cc2cc(CCN3CCN(c4nsc5ccccc45)CC3)c(Cl)cc2N1 [Ziprasidone hydrochloride] | 105 | 101 | 106 | 102 | 107 | 98.2 | 104 | 98.4
26 | COC(=O)C1=C(C)NC(C)=C(C(=O)OC(C)C)C1c1cccc2nonc12 (centres undefined) [Isradipine] | 106 | 111 | 106 | 104 | 108 | 97.7 | 102 | 110
27 | Nc1[nH]cnc2ncnc1-2 [Adenine sulfate] | 101 | 101 | 105 | 111 | 113 | 105 | 110 | 113
28 | CC(C)OC(=O)C(C)(C)Oc1ccc(C(=O)c2ccc(Cl)cc2)cc1 [Fenofibrate] | 103 | 105 | 108 | 110 | 103 | 97.9 | 97.5 | 112
29 | C[C@H](N[C@@H](CCc1ccccc1)C(=O)O)C(=O)N1CCC[C@H]1C(=O)O [Enalaprilat dihydrate] | 104 | 106 | 102 | 110 | 104 | 99 | 107 | 109
30 | CNCC(O)c1ccc(O)c(O)c1 (racemic) [DL-Adrenaline] | 100 | 97.8 | 67.7 | 15.5 | 107 | 93.8 | 63.6 | 11.8
31 | C[C@]12CCC(=O)C=C1[C@@H]1C[C@@H]1[C@H]1[C@@H]3[C@@H]4C[C@@H]4[C@@]4(CCC(=O)O4)[C@@]3(C)CC[C@@H]12 [Drospirenone] | 104 | 104 | 109 | 105 | 103 | 112 | 100 | 104
32 | CNS(=O)(=O)Cc1ccc2[nH]cc(CCN(C)C)c2c1 [Sumatriptan succinate] | 107 | 109 | 100 | 110 | 102 | 100 | 108 | 104
33 | Nc1nc2ccc(OC(F)(F)F)cc2s1 [Riluzole] | 102 | 105 | 108 | 111 | 103 | 104 | 107 | 107
